Results from PubChem BioAssay AID485367 (National Center for Advancing Translational Sciences (NCATS), 2010).
In all, about 330,000 compounds went through this assay and about 560 (0.17%) were called active. Inconclusive results (about 1%) are left out. Shown is part of a subset that was picked to be rich in actives. Unmarked numbers belong to inactive results. Calls come from the whole dose curve; as a rule, active = well fitted inhibition curve with a large enough effect; inconclusive = small, poorly fitted or top-dose-only effect, or effect the other way; inactive = flat fitted curve, though single readings scatter.

Target: ATP-dependent 6-phosphofructokinase (Trypanosoma brucei brucei) (UniProt O15648)
Test: qHTS Assay to Find Inhibitors of T. brucei phosphofructokinase; note: nearly all actives have a fitted effect of over 60% in size;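 for activity, negative = inhibition: 0% = uninhibited 1x PFK enzyme wells and -100% = no-enzyme wells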
Conditions: T. brucei PFK, ADP-Glo luminescence; series mostly up to 57.5 µM; activity, negative = inhibition: at the top concentration
Outline: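 ADP-Glo luminescence quantified ADP after 45 min at room temperature, with 1.25 nM T. brucei PFK, 0.1 mM ATP and 0.5 mM fructose-6-phosphate in pH 8.0 TEA buffer. qHTS titrations up to 57 µM; curves classified by quality.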
Potency is the fitted concentration of half-maximal effect.

ATP-dependent 6-phosphofructokinase (Trypanosoma brucei brucei), sequence (O15648 whole entry, looked up): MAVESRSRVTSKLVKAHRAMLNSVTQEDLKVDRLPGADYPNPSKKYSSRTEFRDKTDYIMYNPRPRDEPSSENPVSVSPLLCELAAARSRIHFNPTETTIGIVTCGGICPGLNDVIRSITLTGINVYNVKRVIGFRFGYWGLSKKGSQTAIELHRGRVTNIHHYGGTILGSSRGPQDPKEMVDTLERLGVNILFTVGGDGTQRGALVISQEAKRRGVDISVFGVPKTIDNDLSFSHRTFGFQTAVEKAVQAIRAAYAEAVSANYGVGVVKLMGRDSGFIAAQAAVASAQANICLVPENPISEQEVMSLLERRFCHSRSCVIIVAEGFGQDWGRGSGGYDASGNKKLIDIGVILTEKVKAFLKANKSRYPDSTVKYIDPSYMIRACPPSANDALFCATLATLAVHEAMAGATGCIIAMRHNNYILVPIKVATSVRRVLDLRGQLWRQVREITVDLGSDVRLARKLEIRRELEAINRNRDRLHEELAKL

Compound | activity, negative = inhibition | Potency
O=C(NCc1ccccn1)c1ccc2nc(-c3ccco3)c(-c3ccco3)nc2c1 | – | 2.13 µM (active)
COCCOC(=O)c1c(C)oc2cc(Br)c(OCC(N)=O)cc12 | -0.993% | –
O=S(=O)(NC1CCN(S(=O)(=O)c2ccc3c(c2)OCCO3)CC1)c1c(F)cccc1F | -4.77% | –
O=C1CSC(=S)N1c1ccc(O)cc1 | -1.23% | –
O=C(NNS(=O)(=O)c1ccccc1)c1cnn(-c2ccc(Cl)cc2)c1C(F)(F)F | 0.989% | –
CCOC1CS(=O)(=O)CC1OCC (stereo unspecified) | -1.39% | –
O=C(COC(=O)c1cc[n+]([O-])cc1)Nc1ccc(Cl)c(C(F)(F)F)c1 | -23.6% | –
Cc1nc2nc(COc3ccccc3)[nH]n2c(=O)c1C | 3.97% | –
O=C(Nc1ccc(Cl)c(Cl)c1)N1CC=C(c2ccccc2)CC1 | -23.1% | –
CCCN(CC(=O)Nc1ccc(OC)c(OC)c1)CC(=O)Nc1ccc(F)c(F)c1F | -5.89% | –
O=c1oc2ccccc2c(CNc2ccccc2)c1[N+](=O)[O-] | 1.56% | –
CC1CCC(N2CC(=O)N(Cc3ccc4c(c3)OCO4)C(c3ccc(F)cc3)C2=O)CC1 (stereo unspecified) | -0.311% | –
CC(NC(=O)CCCC1CCCCC1)c1ccc(S(N)(=O)=O)cc1 (stereo unspecified) | -0.196% | –
CCOC(=O)c1c(CNCc2ccccc2F)c2sc(C)cc2n1C | -0.233% | –
CC(C)(C)c1cc(C(=O)NCc2cccnc2)ccn1 | 0.81% | –
Cn1sc(=O)c2cc(S(=O)(=O)NC3CC3)ccc21 | – | 15.1 µM (active)
COCCNC(=O)COc1ccc(N(C)S(=O)(=O)c2ccc3ccccc3c2)cc1 | 1.54% | –
COC(=O)c1cccc(NC(=O)CN2CCC(NC(=O)c3cc(OC)c(OC)c(OC)c3)CC2)c1 | 0.362% | –
Cc1cc(C)c(S(=O)(=O)n2cc(C(C)C(N)C(=O)O)c3ccccc32)c(C)c1 (stereo unspecified) | -0.251% | –
COc1ccc(C(=O)OCC(=O)Nc2ccc3[nH]c(=O)[nH]c3c2)c(OC)c1OC | – | 21.3 µM (active)
O=C(NC1CCCCC1)c1ccc(CNc2c(N3CCOCC3)c(=O)c2=O)cc1 | 2.59% | –
